Laboratory results as given in PubChem BioAssay AID1578 (Sanford-Burnham Center for Chemical Genomics, 2009).
Screen size: about 290,000 compounds; about 3,000 (1%) were called active. The full list was thinned out, with actives kept by preference. Unmarked numbers belong to inactive results. No stated cut-off is given here; in the data, active means inhibition mostly above about 36% (no sharp cut-off); inactive means mostly below about 34%.

Assay: NOD1 signaling inhibitors, primary screen, cell-based, luminescence, uHTS (AID 1578);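 further: HEK-293T reporter cells stimulated with the NOD1 agonist gamma-tri-DAP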
Conditions: NOD1-driven NF-kB luciferase reporter cells, at 4 µM, stronger effect = higher value

SMILES	inhibition
Cc1csc(CN(C)C(=O)CC2C(=O)NCCN2Cc2ccc(F)cc2Cl)n1 (stereo not drawn)	-11.4%
CC1CC(C)(C)Nc2ccc(OC(=O)c3ccco3)cc21 (stereo not drawn)	44.8%
Fc1ccc(-n2nnc(-c3nccs3)n2)cc1	-26%
CC(=O)Nc1ncnc2c1c(-c1ccc(Cl)cc1)nn2C(C)(C)C	39.6%
CC(=O)Nc1ccc(C(=O)c2ccccc2)cc1	-1%
CC(Oc1ccc([N+](=O)[O-])cc1)C(=O)NCCCN1CCOCC1 (stereo not drawn)	-6.2%
Cc1cc(=O)[nH]c(N=N/C(=N/Nc2ccc(O)cc2)c2ccccc2)n1	105% (active)
Cc1cc(C(=O)CSc2cccc[n+]2[O-])c(C)n1-c1ccc(OC(F)F)cc1	2.7%
CC1c2ccccc2SC(CCCN(C)C)c2ccccc21 (stereo not drawn)	59.5% (active)
Cc1cccc(-n2ncc3c2CCCC3NC(=O)C2CCOCC2)c1C (stereo not drawn)	9.8%
Cc1ccc(C(=O)COC(=O)CN2C(=O)C3C4CC(C(Br)C4Br)C3C2=O)cc1 (stereo not drawn)	-29.5%
C#Cc1ccc([C@H]2C=C(C(=O)N3CCN(Cc4ccc5c(c4)OCO5)CC3)O[C@@H](OCc3ccc(CO)cc3)C2)cc1	1.8%
CCOc1ccc(N/C(=N/c2nc(C)cc(C)n2)NC(C)=O)cc1	-12%
Cc1oc(-c2ccccc2Cl)nc1CSCC(=O)N1CCCC1	25.8%
CCOC(=O)C1CCN(Cc2cc(C(C)(C)C)c(O)c(C(C)(C)C)c2)CC1	43.8% (active)
Cc1ccc(CS(=O)(=O)CCC(=O)NCCN2CCCCC2C)cc1 (stereo not drawn)	96.5% (active)
COc1ccc(/C=N/Nc2nnc(Cc3ccc(OC)c(OC)c3)c(=O)[nH]2)cc1OC	4.2%
CCOC(=O)c1c(/N=C/c2ccccc2O)sc2c1CCC2	8.8%
CCOC(=O)c1c(NC(=O)CC)sc2c1CCN(Cc1ccccc1)C2	-21.7%
Oc1[nH]c(=S)sc1C=C1N=c2ccccc2=N1	-5.9%
O=C(Nc1cccnc1)c1ccc(COc2ccccc2Br)cc1	-8.4%

SMILES	inhibition
O=C(N/N=C(/CC(=O)c1cccs1)C(F)(F)F)c1ccc(O)cc1	-19.9%
Cc1ccc2c(Cl)cc(Cl)c(OCC(=O)NCc3ccco3)c2n1	101% (active)
NNC(=O)Cn1c(-c2ccccn2)nc2ccccc21	-10.4%
C/C(=N\NC(=O)c1ccccn1)C12CC3CC(CC(C3)C1)C2	-2.5%
Cc1[nH]c(=O)[nH]c(=O)c1S(=O)(=O)Nc1ccc(Oc2ccccc2)cc1	-23.1%
O=C(N/N=C/c1ccc2c(c1)OCO2)c1ccc2c(c1)OCO2	-42.6%
COc1ccc(C(=O)Nc2c(N)nc(SCC(=O)N3CCCCCC3)[nH]c2=O)cc1OC	-4.3%
Cc1cc(C)c(Nc2cc(S(=O)(=O)O)c(N)c3c2C(=O)c2ccccc2C3=O)c(C)c1	69.6% (active)
COc1ccc([N+](=O)[O-])cc1NC(=O)CSc1ccc2ccccc2c1	41.3%
Cc1ccc(C)c(N2CCN(CCCNC(=O)Cn3cc4c(n3)CCC(C)C4)CC2)c1 (stereo not drawn)	-16.2%
CCOc1cccc(NC(=O)C2CC(=O)N(C)C(=Nc3ccccc3)S2)c1 (stereo not drawn)	5.5%
Cc1cccc2c(N)c3c(nc12)CCCC3 (tested in a mixture with another compound)	53.2% (active)
CCCCc1c(C)c(C#N)c2nc3ccccc3n2c1Cl	101% (active)
O=C(NCC1CCCO1)c1cc2c([nH]c3ccccc32)c(-c2cccc(Cl)c2)n1 (stereo not drawn)	73.1% (active)
COCC(=O)N1CCC(n2nnc3cc(C(F)(F)F)ccc32)CC1	-11.5%
COc1ccc(-c2cc(C3CCN(c4cc(Cl)nc(N)n4)CC3)[nH]n2)cc1	25.9%
CN1CCN(C(=O)CCC(=O)O)CC1	-14.8%
CN(CC(=O)N1CCN(c2ccc(F)cc2)CC1)S(=O)(=O)c1ccc2c(c1)c(=O)n(C)c(=O)n2C	-11.7%
CC(C)(C)N=Cc1c(O)ccc2oc3c(c12)CCCC3	-1.4%
CC(CCc1ccccc1)NC(=O)CN1CCSc2ccccc21 (stereo not drawn)	8%
CCC(C)C(Nc1ncnc2scc(-c3ccccc3)c12)C(=O)O (stereo not drawn)	-21%

SMILES	inhibition
Cc1ccc(C(=O)COC(=O)c2ccc(-c3cnc4ccccc4n3)cc2)cc1C	-22.2%
COc1ccccc1-c1cc(-c2ccccc2)nc(=O)[nH]1	-2.4%
COc1ccc(N(CC(=O)NCc2ccccc2)S(=O)(=O)c2c(C)nn(C)c2C)cc1	-15.5%
Fc1ccc2nc(Nc3nc4c(F)cc(F)cc4s3)sc2c1	2.7%
CCC(C)NC(=O)C(Cc1ccccc1)n1cccc1 (stereo not drawn)	-8%
Cc1ccc(-n2[nH]c(C)c(/C=N/NC(=O)c3cccc([N+](=O)[O-])c3)c2=O)cc1C	92.8% (active)
CC(Cl)C(=O)Nc1ncc(C(F)(F)F)cc1Cl (stereo not drawn)	-12%
CC(C)(C)OC(=O)CNC(=O)c1nc[nH]c1C(=O)NCc1ccc(CNC(=O)OC(C)(C)C)cc1	-14.2%
COc1ccccc1C(=O)CSc1n[nH]c(N)n1	65.9% (active)
CCC(O)(CC)C(=O)N/N=C/c1cc(Br)cc(Br)c1O	1.3%
CC(=O)c1ccc(OCC(=O)NC(=O)NC2CCCCC2)cc1	6.2%
Cc1ccc(C(=O)Nc2sc(C)c(C)c2C(=O)c2ccccc2)cc1	-9.8%
CN(C)C1(CN=Cc2cc(Cl)cc([N+](=O)[O-])c2O)CCCCC1	-19%
O=c1[nH]c(C2CCN(S(=O)(=O)Cc3ccccc3)CC2)nc2c1nnn2Cc1cccc(Cl)c1	-7.8%
C=CCn1c(C)cc(C2=NNC(=NCc3ccccc3)SC2)c1C	-61.6%
O=C(O)CCCCCN1C(=O)C2CCCCC2C1=O (stereo not drawn)	-26.7%
Nc1c(N2CCCCC2)c2ccccc2oc1=O	-15%
COc1ccc2nc(NC(C)=O)sc2c1	-12.9%
Cc1ccc(-c2csc(N3CCN(CCCn4c(C(F)(F)F)nc5ccccc54)CC3)n2)cc1	-23%
COC(=O)c1c(C)oc(C)c1S(=O)(=O)NCc1ccc(OC)cc1	-3.5%
O=C(c1c[nH]c2ccccc12)C(Cl)c1ccccc1 (stereo not drawn)	96.9% (active)
